High-throughput results deposited in PubChem BioAssay by National Center for Advancing Translational Sciences (NCATS).
HCMV inh = qHTS Assay for inhibitors of the human cytomegalovirus (HCMV); HFF cells, HCMV-luciferase reporter, 72 h; stronger effect = lower value; AID 1259415, 2018; activity change, negative = inhibition, % at 57.5 µM; 4.5% of 410,000 active; in the data active = activity change below about -60%; inconclusive = no clear call, values can overlap the other calls; inactive = above about -39%
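Inhibition of viral replication was scored as loss of reporter luminescence in HFFs infected with HCMV-luciferase (MOI 1 PFU/cell) for 72 h; compounds tested at 2 doses, normalized to buffer and Salinomycin controls.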
HCV inh = qHTS Assay for Inhibitors of Hepatitis C Virus (HCV) | Huh7.5.1 HCVcc-Cre infection, luciferase reporter, 44 h | 3.4% of 340,000 active | Potency, µM (doses to about 41.8 µM), actives largely listed as inhibitors | AID 651820, 2012; active = well fitted inhibition curve with a large enough effect; inconclusive = small, poorly fitted or top-dose-only effect, or another doubt; inactive = no such curve, though single readings can be large or run the other way
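Seed cells (1,000/well) for 4 h; treat with compound and infect with HCVcc-Cre, moi about 0.5. Incubate 44 h, then detect luciferase activity.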
LASV entry inh = qHTS for Inhibitors of binding or entry into cells for Lassa Virus | Potency, µM (top dose mostly 37.9 µM), actives largely listed as inhibitors | 1.2% of 300,000 active | AID 540256, 2011 | Lassa virus pseudotype entry inhibition, cell reporter; calls by dose curve; tested in HEK293 cells; note: nearly all actives have a fitted effect of over 50% in size
FMDV antiviral = High Throughput Screening for Foot and Mouth Disease Virus Antivirals; 1.2% of 410,000 active; FMDV antiviral cell-based qHTS; Potency, µM (series often up to 57.9 µM), actives largely listed as inhibitors; AID 1159524, 2015; calls by dose curve; tested in HEK293T cells; note: read-out not given here; nearly all actives have a fitted effect of over 45% in size
SARS PLP yeast = qHTS of Yeast-based Assay for SARS-CoV PLP; S. cerevisiae expressing SARS-CoV PLpro, growth rescue; Potency, µM (highest dose often 32.9 µM), hits mostly activators; 0.19% of 330,000 active; AID 485353, 2010; calls by dose curve; note: nearly all actives have a fitted effect of over 55% in size
MARV entry inh = qHTS for inhibitors of binding or entry into cells for Marburg Virus | Marburg virus pseudotyped entry inhibition, cell reporter | Potency, µM (top dose mostly 37.8 µM), actives largely listed as inhibitors | 1.8% of 300,000 active | AID 540276, 2011; calls by dose curve; tested in HEK293 cells
A number is an active result; – = inactive; ? = inconclusive; · = not tested or not shown; ! = a repeat was not active. In the library only some 8% were active in any assay of this set; here they are far more common.

SMILES | HCMV inh | HCV inh | LASV entry inh | FMDV antiviral | SARS PLP yeast | MARV entry inh
NNc1ncnc2sc3c(c12)CCC3 | – | ? | – | – | – | –
COc1ccc(CN2CCN(C(C)C(=O)N(C)Cc3cccc(F)c3)CC2)cc1OC (centres undefined) | -101.6 | ? | · | – | – | ·
CC(=O)Nc1ccc(S(=O)(=O)N[C@H]2CC[C@@]34CCCN3C(=O)CCC[C@H]4[C@H]2Cc2ccccc2)cc1 | – | · | · | · | · | ·
O=C(OCc1cn([C@H]2CN(C(=O)c3cccs3)[C@@H](c3ccc(Cl)cc3)C[C@H]2O)nn1)c1ccccc1 | · | · | – | · | · | ·
O=C1NC[C@H](c2ccccc2)N1 | · | · | · | · | · | –
O=C(NC1CCCC1)C(c1ccncc1)N(Cc1ccco1)C(=O)c1ccc(-c2ccccc2)[nH]1 (centres undefined) | – | – | · | – | – | 10µM
O=C(Oc1c(CN2CCOCC2)cc(Cl)c2cccnc12)c1ccccc1 | -96.5 | ? | ? | – | ? | ?
O=C(C1=C(O)C(=O)N(CCN2CCOCC2)[C@H]1c1cccnc1)c1cc2ccccc2o1 | · | · | · | · | · | –
O=C(NCc1ccco1)c1ccc2c(c1)N(Cc1ccc(Cl)cc1)CCS2 | ? | 10µM | ? | – | – | ?
Cc1cccc(C(=O)NCC(=O)N2CC=C(c3ccccc3)CC2)c1 | – | 5.62µM | · | – | – | ·
CCN1CCN(c2cc(C(C)(C)C)nc3c(-c4ccccc4)c(C)nn23)CC1 | -74.9 | 3.98µM | ? | – | – | ?
COc1ccc(N(Cc2ccccc2)S(=O)(=O)c2cccc(C(=O)NCC3CCCO3)c2)cc1 (centres undefined) | – | ? | 3.2µM | – | – | –
CCCC(c1nnnn1CS(=O)(=O)c1ccc(C)cc1)N1CCN(c2ccccc2)CC1 (centres undefined) | – | ? | 11µM | – | – | ?
CCOc1ccccc1NC(=S)NCCc1ccccc1 | ? | ? | · | – | – | ·
COc1ccc(NS(=O)(=O)c2cc3[nH]c(=O)c(=O)[nH]c3cc2C)cc1Cl | – | · | – | – | · | ·
C[C@@H](NC(=O)c1coc(=O)c(Br)c1)c1ccccc1 | – | ? | ? | 39.8µM | – | ?
Cc1cc(C)c(NC(=O)Cn2c(=O)n(CCC(C)C)c(=O)c3cccnc32)c(C)c1 | – | · | · | – | · | –
c1ccc2c(c1)CC/C2=N/Nc1nc2ccccc2[nH]1 | -112.1 | ? | ? | – | – | ?
COc1ccc(NC(=O)c2sc3nc(C)c(C(=O)Nc4ccc(C)cc4C)c(-c4sccc4C)c3c2N)cc1 | – | · | – | – | · | ?
COc1cc(CNc2ccc(N3CCN(C(C)=O)CC3)cc2)ccc1OCc1ccc(F)cc1 | -73 | – | – | – | – | ?
Cc1noc(/C=C/c2ccccc2F)c1S(=O)(=O)N1CCC(C(=O)N(C)Cc2ccco2)CC1 | – | · | ? | – | · | ·
CC(CCc1ccccc1)NC(=O)Cn1c(=O)nc(-c2ccccc2)c2cc(Cl)ccc21 (centres undefined) | – | · | – | – | · | ·
COC(=O)[C@]12CCCCC=C1N(Cc1ccc3c(c1)OCO3)C(=O)[C@H](CC(=O)N1CCCC1)C2 | – | · | · | – | · | ·
Oc1c(CN2CCCCC2)cc(Br)c2cccnc12 | -102.1 | ? | · | ? | – | –
COc1ccc2c(c1)O[C@@H](c1ccc3c(c1)OCO3)[C@H](OC(=O)Nc1ccc(C)c(Br)c1)C2=O | · | · | – | · | · | –
SMILES | HCMV inh | HCV inh | LASV entry inh | FMDV antiviral | SARS PLP yeast | MARV entry inh
COC(=O)c1cc2oc(C)cc2n1Cc1c(C)cc(C)cc1C | – | · | · | – | · | –
CC(=O)c1ccc(NC(=O)c2ccc(S(=O)(=O)N3CCCC3)cc2)cc1 | – | – | – | – | – | –
CC(C)(C)c1ccc(-n2ncc3c2CCCC3NC(=O)c2cnccn2)cc1 (centres undefined) | -63 | 4.5µM | ? | – | – | ?
O=C(NCC(c1ccco1)N1CCCCC1)c1ccc([N+](=O)[O-])s1 (centres undefined) | – | 0.562µM | ? | – | – | ?
Cn1c(=O)c2cc(C(=O)NC3CCCCCC3)sc2c2ccccc21 | -80.9 | · | – | – | · | –
COc1cc(Cl)c(NC(=O)c2cc(S(=O)(=O)N3CCCCC3)c[nH]2)c(OC)c1 | – | · | – | – | · | ·
CCCNC(=O)C1(C)CCCN(C(=O)COc2ccc(Cl)cc2Cl)C1 (centres undefined) | -100 | · | · | – | · | ·
O=C(Nc1ccc2c(c1)OCCO2)c1cc(-c2ccccn2)nc2ccc(Br)cc12 | -94 | – | – | – | – | –
Cn1cccc1C1C=C(c2ccc(C(C)(C)C)cc2)Nc2ncnn21 (centres undefined) | -80 | ? | · | – | · | ·
Cc1c(Cl)cccc1NC(=O)CCS(=O)(=O)c1ccc2c(c1)CC(C)N2C(=O)C1CC1 (centres undefined) | – | · | ? | – | · | ·
COc1ccc(-c2csc(NC(=O)c3ccc(OCC(=O)N4CCOCC4)c(OC)c3)n2)cc1OC | -82 | ? | ? | 14µM | – | 11µM
CN(C)S(=O)(=O)N1CCC(Oc2ccc(C(=O)NC3Cc4ccccc4C3)cc2)CC1 | -81 | 3.5µM | · | ? | – | ·
CCCCN(CC)CCNC(=O)C1CCN(c2nnc(C)c3c(C)n(-c4ccc(C)cc4)nc23)CC1 | ? | · | ? | – | · | ·
Oc1cc2c(cc1O)[C@H]1c3ccccc3CN[C@@H]1CC2 | · | · | · | · | – | ·
CC(NCc1ccccc1Cl)C(O)c1ccccc1 (centres undefined) | – | – | ? | · | – | –
CCCCCn1c2c(c(=N)c3ccccc31)CCC2 | -96 | ? | ? | – | – | ?
O=C(CSc1nc2cc(Cl)ccc2s1)NCC1CCCO1 (centres undefined) | – | – | – | – | · | ?
CCc1ccc(N2C=C(C(=O)OC)C(c3ccc(OC)cc3)C(C#N)=C2N)cc1 (centres undefined) | -77 | · | · | ? | · | ·
O=C(Oc1ccc(/C=N/Nc2ccccc2)cc1)c1ccccc1 | – | – | – | – | – | –
COc1ccc(CCNC(=O)CN2CCN(c3cccc(Cl)c3)CC2)cc1OC | – | 10µM | – | – | – | –
CCc1nc2ccccc2c(=O)n1NC(=O)c1c(O)c2cccc3c2n(c1=O)CCC3 | – | – | – | – | · | –
CN1CCC(=C2c3ccccc3C(O)c3ccccc32)CC1 (centres undefined) | – | – | · | – | – | ·
CCN1C(=O)N(C)C(c2ccccc2)C(C(C)=O)=C1C (centres undefined) | · | · | · | · | · | –
CCCc1nc(SCC(=O)N2CCCc3ccccc32)c2c(=O)n(C)c(=O)n(C)c2n1 | · | 10µM | · | – | – | –
Cc1cc(C[n+]2ccsc2N)c2ncccc2c1 | – | – | · | – | – | ·
CCOC(=O)c1c(C)nc2sc(C(=O)Nc3ccccc3)c(N)c2c1-c1ccc(OC)cc1 | · | 6.3µM | 8.9µM | – | – | ?
Clc1ccc(N2CCN(c3ncnc4c3nc3n4CCCC3)CC2)cc1 | -69 | · | – | ? | · | ·
